Only some compounds are listed: those with a hit (about 2.6% of all), similar ones and a draw of the others.
HEK293 cAMP ctrl = qHTS Assay for Agonists of the Thyroid Stimulating Hormone Receptor: Activators of Intracellular cAMP Concentrations in Parental HEK 293 | parental HEK293 CNG cAMP sensor, membrane potential fluorescence | Potency, µM (doses to about 57.1 µM), inactives show top-dose activation, hits mostly activators | 73,000 compounds, 2.5% hits | AID 938, 2007; also: % of control where 0% means no effect; nearly all actives have a fitted effect of over 55% in size
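Parental HEK 293 cells stably expressing a modified CNG channel (no TSHR) report cAMP rise as membrane depolarization. Membrane potential dye with 100 uM RO 20-1724 was loaded for 60 min at room temperature, then compound added for 30 min; fluorescence read at 590 nm.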
TSHR ag = qHTS Assay for Agonists of the Thyroid Stimulating Hormone Receptor | Thyrotropin receptor (Homo sapiens), P16473 | HEK293-CNG-TSHR cells (CNG channel as cAMP sensor), membrane potential dye, cAMP | Potency, µM (titrated, usually from 57.1 µM), for inactives: at the highest dose activation, actives largely listed as activators | 73,000 compounds, 0.48% hits | AID 926, 2007; active = well fitted activation curve with a large enough effect in the main read-out, with a control signal flat, not every such curve was filed as active; inconclusive = small, poorly fitted or top-dose-only effect, or a change in a side signal; inactive = no such curve, though single readings can be large or run the other way; % of control where 0% means no effect;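 also: the control signal comes from parental cells without the receptor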
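HEK 293 cells stably expressing TSHR and a modified CNG channel, with CNG-only parental cells as counterscreen, were preloaded 60 min at room temperature with membrane potential dye containing 100 uM RO 20-1724. Compound exposure was 30 min, and depolarization was read as fluorescence at 590 nm.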
Caspase-7 inhib = qHTS Assay for Allosteric/Competitive Inhibitors of Caspase-7; P55210; recombinant caspase-7, Ac-DEVD-AFC fluorescence rate; Potency, µM (titrated, usually from 57.5 µM), for the others: at the highest dose activity change, negative = inhibition, hits mostly inhibitors; 75,000 compounds, 0.02% hits; active = well fitted inhibition curve with a large enough effect in the main read-out, with a control signal flat, not every such curve was filed as active; inconclusive = small, poorly fitted or top-dose-only effect, or a change in a side signal; also: % of control where 0% means no effect
Target sequence (P55210 24-198 limits assumed): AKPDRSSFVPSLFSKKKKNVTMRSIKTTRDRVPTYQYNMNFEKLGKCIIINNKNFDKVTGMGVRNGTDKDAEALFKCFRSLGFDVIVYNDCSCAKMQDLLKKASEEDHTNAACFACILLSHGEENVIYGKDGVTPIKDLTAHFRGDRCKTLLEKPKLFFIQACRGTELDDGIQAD
Target sequence (P55210 207-303 limits assumed): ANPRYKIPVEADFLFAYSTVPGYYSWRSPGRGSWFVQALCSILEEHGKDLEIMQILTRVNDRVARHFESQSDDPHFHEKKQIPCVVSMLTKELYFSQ
Casp1 inh = qHTS Assay for Allosteric/Competitive Inhibitors of Caspase-1. P29466. Caspase-1 enzyme, Ac-WEHD-AFC fluorogenic rate. Potency, µM (doses to about 57.5 µM), inactives show at the highest dose activity change, negative = inhibition, usual class: inhibitors. 75,000 compounds, 0.03% hits;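 also: plate controls were vehicle for no effect and no substrate for full effect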
Target sequence (P29466 120-297 limits assumed): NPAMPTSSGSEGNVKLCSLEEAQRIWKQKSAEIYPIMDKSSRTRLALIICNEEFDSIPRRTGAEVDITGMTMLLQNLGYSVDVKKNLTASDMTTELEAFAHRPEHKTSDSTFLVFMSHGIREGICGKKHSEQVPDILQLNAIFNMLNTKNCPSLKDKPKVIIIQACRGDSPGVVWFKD
Target sequence (P29466 317-404 limits assumed): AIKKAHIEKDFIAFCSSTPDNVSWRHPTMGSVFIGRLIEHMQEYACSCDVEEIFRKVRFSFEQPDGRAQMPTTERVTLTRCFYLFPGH
* hit, by the source's call; ? = inconclusive; . = not tested or not shown; [ ] = remark or other dose. Unless noted, calls follow the shape of the dose curve; as a rule, active = well fitted curve in the direction sought with a large enough effect; inconclusive = small, poorly fitted or top-dose-only effect, or another doubt; inactive = no such curve, though single readings can be large; an effect the other way counts as inactive or inconclusive. Potency is read from the fitted curve at half-maximal effect.

SMILES	HEK293 cAMP ctrl	TSHR ag	Caspase-7 inhib	Casp1 inh
CN(C)C(=O)c1ccc(-c2ccc3ncnc(NCc4cccs4)c3c2)cc1	0.9%	13.8%	?	-5.6%
Fc1ccc(Cn2nnnc2CN2CCN(C3CCCC3)CC2)cc1	?	?	4.1%	3.0%
C=CCn1c(SCC(O)Cn2c3ccccc3c3ccccc32)nnc1-c1ccco1 (stereo not given)	25.1µM*	?	-8.1%	-7.1%
N#Cc1nc(COc2ccccc2)oc1N1CCCCC1	?	?	-1.7%	-3.2%
c1csc(-c2csc3nc(CN4CCOCC4)nc(NCc4ccc5c(c4)OCO5)c23)c1	12.6µM*	?	-6.0%	-5.5%
CCOC(=O)c1cc(C)sc1N1C(=O)C2C3C=CC(C3)C2C1=O (stereo not given)	6.7%	2µM*	-1.3%	0.3%
CCC1Oc2ccc(C)cc2N(CC(=O)N(Cc2ccc3c(c2)OCO3)CC2CCCO2)C1=O (stereo not given)	5.01µM*	?	-2.5%	-1.4%
CCCn1c(=O)c2ccccc2n2c(SCC(=O)NCc3cccs3)nnc12	20µM*	?	-0.7%	-0.7%
CC(=O)N1CCC2(CC1)CCN(C(c1ccccc1)c1ccccc1)CC2	26.8%	9.1%	-1.6%	-1.1%
COc1ccc(-c2noc(-c3ccccc3C(=O)Nc3cccc(OC)c3)n2)cc1	12.6µM*	?	-1.4%	-1.3%
CCN(CC)S(=O)(=O)c1cccc(-c2nnc(SC(C)C#N)n2Cc2ccccc2)c1 (stereo not given)	25.1µM*	?	0.0%	1.5%
CCCN(CCC)S(=O)(=O)c1cc(Br)cc2c1N(C(=O)CC)CC2	25.1µM*	?	1.0%	-0.7%
CC(C)(C)NC(=O)[C@@H]1C[C@H]2CCCC[C@@H]2CN1C[C@H](O)[C@H](Cc1ccccc1)NC(=O)[C@@H](CC(N)=O)NC(=O)c1ccc2ccccc2n1	0.1%[25.6 µM]	7.4%[25.6 µM]	-0.6%[25.7 µM]	0.4%[25.7 µM]
CCOc1ccc(-n2c(SCc3nc(-c4cccs4)no3)nnc2-c2ccncc2)cc1	3.16µM*	?	-2.8%	-2.2%
Cc1oc(-c2ccc(F)cc2)cc1-c1nn2c(-c3ccco3)nnc2s1	?	?	0.6%	-0.3%
COC(=O)c1ccc(CSc2nc(-c3ccc(OC)cc3)nc3c2c(=O)n(C)c(=O)n3C)o1	10.6%	5.3%	0.0%	3.0%
COc1ccc(-c2nc3cnc(N4CCNCC4)nc3n(CCc3ccccc3)c2=O)cc1	-25.8%	-4.5%	?	.
FC(F)(F)c1cc(-c2ccco2)nc(NCc2cccnc2)n1	25.1µM*	?	-8.4%	-3.1%
CC(C)NC(=O)[C@@H]1C[C@H]1[C@@H](NC(=O)OCc1ccccc1)c1ccccc1	?	?	-0.4%	-0.8%
N#Cc1cc2ccccc2nc1SCC(=O)Nc1ccc(S(=O)(=O)N2CCCC2)cc1	?	?	1.2%	-1.4%
COc1ccc(C2C(C(=O)N3CCC(C)CC3)c3ccccc3C(=O)N2C)cc1 (stereo not given)	?	?	0.9%	1.0%
CCCCCCCCCC(=O)O[C@H](CC(=O)O)C[N+](C)(C)C	7.4%	0.3%	0.1%	-0.4%
NC(=S)SCCC(=O)O	-3.3%[11.4 µM]	3.6%[11.4 µM]	0.8%[11.5 µM]	-2.7%[11.5 µM]
Cc1ccc(S(=O)(=O)N(Cc2nccn2C)C(C)C)cc1	24.7%	25.1µM*	-0.2%	-2.2%
COc1ccc(CNC(=O)[C@H](C)[C@H]2C[C@]2(C)[C@H](NC(=O)OCc2ccccc2)c2ccccc2)cc1OC	?	?	-2.5%	-5.4%
SMILES	HEK293 cAMP ctrl	TSHR ag	Caspase-7 inhib	Casp1 inh
CCCc1cc(C(=O)NC2CCCCC2)no1	23.3%	21.8%	-0.2%	0.7%
COc1ccc(CN(C(=O)CSc2nnc(-c3ccc(F)cc3)o2)c2ccc(F)cc2)cc1	18.7%	21.1%	-0.8%	-2.2%
CCN1CCN(c2c(Cl)cccc2NC(=O)c2ccco2)CC1	2.3%	8.0%	-0.7%	0.0%
CCOc1ccc2[nH]c(=O)c(CN(Cc3cccs3)Cc3nnnn3C(C)(C)C)cc2c1	25.1µM*	?	-2.2%	-1.4%
Cn1c(Sc2ccc(-c3cccnc3)n2C)ccc1-c1cccnc1	-12.2%[11.4 µM]	-4.9%[11.4 µM]	1.9%[11.5 µM]	2.4%[11.5 µM]
COC(=O)/C=C/C1c2ccccc2C(OC)C1C (stereo not given)	-5.1%[11.4 µM]	-2.1%[11.4 µM]	-2.2%[11.5 µM]	-3.6%[11.5 µM]
COC(=O)c1ccc(Oc2nc3c(c(=O)n(C)c(=O)n3C)n2CCC(C)C)cc1	15.8µM*	?	-2.4%	2.8%
Cc1nc2c(C(=O)NCc3ccco3)cnn2c(C)c1Cc1ccc(F)cc1Cl	25.1µM*	?	-4.2%	-3.2%
CCOC(=O)CNC(=O)CSc1nc2cccnc2n1C1CCCCC1	11.5%	-3.2%	1.2%	-0.8%
COc1cccc(-c2nccc(NCc3cccnc3)n2)c1	21.1%	.	-1.5%	-2.5%
OCCSCc1cc(Cl)cc(Cl)c1O	-4.1%[11.4 µM]	13.0%[11.4 µM]	0.5%[11.5 µM]	0.7%[11.5 µM]
N#Cc1c(NC(=O)C(F)(F)F)sc2c3c(=O)c4ccccc4c(=O)c=3oc3ccccc3c12	-6.1%[11.4 µM]	0.0%[11.4 µM]	-3.6%[11.5 µM]	-0.6%[11.5 µM]
CC1CC(N(C(=O)c2ccco2)c2ccccc2)c2ccccc2N1 (stereo not given)	26.6%	12.6µM*	-1.1%	-1.7%
C(#CC1C=CC2OC(c3ccccc3)OCC2O1)c1ccccc1 (stereo not given)	14.5%[11.4 µM]	4.9%[11.4 µM]	1.4%[11.5 µM]	-1.3%[11.5 µM]
Cc1nn(-c2ccccc2C(=O)O)c(=O)c2ccccc12	-3.2%	10µM*	1.2%	-1.4%
COCCn1c(=O)c(CCc2ccccc2)nc2cnc(Oc3ccccc3)nc21	25.1µM*	?	-9.1%	-7.7%
COC(=O)c1ccc(-n2nnnc2SCC(=O)Nc2cc(OC)ccc2OC)cc1	?	?	-2.1%	0.3%
CCOC(=O)C1CCN(c2ncnc3c2[nH]c2cccc(OC)c23)CC1	-9.3%	-25.6%	-0.5%	-3.0%
Fc1ccc(C(c2nnnn2Cc2ccco2)N2CCN(C3CCCCC3)CC2)cc1 (stereo not given)	?	?	0.0%	-0.3%
CCc1cc(-c2[nH]ncc2-c2ccc3c(c2)OCO3)c(O)cc1O	25.1µM*	?	-2.3%	-5.0%
Cc1ccc(NC(=O)c2ccco2)c(NC(=O)CN2C(=O)c3ccccc3C2=O)c1	1.8%	5.8%	-0.3%	0.6%
CC1CC(c2ccccc2)n2nc(NC(=O)c3ccco3)nc2N1 (stereo not given)	3.1%	0.8%	-1.7%	3.7%
CCC/C=C(\CCC)C(NC(=O)C(C)(C)C)c1ccc(C(=O)OC)cc1 (stereo not given)	15.8µM*	?	-3.6%	2.5%
C[C@@H]1C=C[C@](Cc2ccccc2)(C(=O)NCC2CC2)N1C(=O)c1ccccc1	15.8µM*	?	-2.2%	1.0%
COc1ccccc1-c1ccc2ncnc(N(C)Cc3ccco3)c2c1	3.16µM*	?	-6.4%	-6.1%
Cc1nc2cnc(OCc3ccccc3)nc2n(CCc2ccccc2)c1=O	10µM*	?	-4.0%	2.1%
COC(=O)c1ccc(-n2nnnc2SCc2ccccc2OC)cc1	15.8µM*	?	-2.1%	-2.9%
CCCCOc1cccc(OCCCC)c1C(=O)Nc1cc(C)on1	2µM*	?	-0.4%	-0.3%
Cc1cccc(CNc2ccnc(-c3ccccc3CN(C)C)n2)c1	5.01µM*	?	1.1%	2.4%
